Experimental data taken from the supplement of paper PMC10646978.
± gives the standard deviation.

Legend:
Conditions in all cases: modulator concentration 10 µM
[1] = tested on: RAW-Dual (murine macrophage reporter line); experiment: NF-kB reporter (SEAP) activity fold change vs agonist alone; higher = enhanced NF-kB activity
Method in brief: (§1)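 In 384-well plates holding 50 000 RAW-Dual murine macrophage reporter cells per well, compound at 10 μM final was pre-incubated for 1 hour at 37 °C, after which a PRR agonist was added overnight. Supernatant SEAP read with QUANTI-Blue at 620 nm absorbance reported NF-κB, and Lucia luciferase read with QUANTI-Luc luminescence reported IRF. Fold change values come from dividing each reporter signal by the mean of agonist-only control wells on the same plate, averaged over replicate plates with propagated errors.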

[2] = tested on: RAW-Dual (murine macrophage reporter line); experiment: IRF reporter (Lucia luciferase) activity fold change vs agonist alone; higher = enhanced IRF activity
Method in brief: as §1

[3] = tested on: RAW-Dual (murine macrophage reporter line); experiment: viability score (confluency relative to resting cells, overnight) (fraction); higher = more viable, active = viable (0.7 or more)
Method in brief: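 In 384-well plates, RAW-Dual macrophages received compound at a final 10 μM overnight. Two confluency masks were then made with IncuCyte software from IncuCyte images of all imaged wells. The viability score is defined as confluency relative to resting cells. Passing the cutoff required both masks to lie above 70% of resting cells.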

[4] = agonist: CpG ODN 1826 0.5 ug/mL

SMILES	NF-kB reporter [1, 4]	NF-kB reporter ([1]; agonist: LPS 0.1 ug/mL)	NF-kB reporter ([1]; agonist: MPLA […])	IRF reporter ([2]; agonist: 3'3'-cGAMP 10 ug/mL)	IRF reporter ([2]; agonist: LPS 0.1 ug/mL)	IRF reporter ([2]; agonist: MPLA […])	viability score [3]
O=C(NCCCOc1cccc2cccnc12)c1cnccn1	1.03 ± 0.059	0.979 ± 0.094	0.998 ± 0.035	0.95 ± 0.036	1.01 ± 0.052	0.99 ± 0.1	1 (active)
CN(C)Cc1ccc(S(=O)(=O)n2ccc(/C=C/C(=O)NO)c2)cc1	0.517 ± 0.028	0.946 ± 0.11	1.25 ± 0.12	1.3 ± 0.12	1.49 ± 0.18	1.6 ± 0.36	0.334 (inactive)
Nc1ncnc2c1ncn2[C@@H]1O[C@H](CO)[C@@H](O)[C@@H]1O.O	1.09 ± 0.064	1.02 ± 0.065	0.997 ± 0.058	0.714 ± 0.026	1.04 ± 0.13	1.18 ± 0.14	0.991 (active)
CC(C)(O)c1ccccc1CC[C@@H](SCC1(CC(=O)O)CC1)c1cccc(/C=C/c2ccc3ccc(Cl)cc3n2)c1 [Prestw-1189]	1.1 ± 0.084	0.765 ± 0.056	1.04 ± 0.098	1.05 ± 0.048	1.27 ± 0.16	1.41 ± 0.34	0.881 (active)
COC(=O)C1=CN(CC2CCCO2)C=C(C(=O)OC)C1c1cccc(Br)c1 (stereo unspecified)	0.886 ± 0.18	0.871 ± 0.088	0.944 ± 0.073	0.975 ± 0.037	1.21 ± 0.13	1.29 ± 0.13	1 (active)
COCCN1C(=O)CN(C2CCN(Cc3cc(OC)cc(OC)c3)CC2)C1=O	0.918 ± 0.047	1.14 ± 0.11	0.881 ± 0.04	0.979 ± 0.051	1.09 ± 0.12	1.13 ± 0.13	1.01 (active)
COC(c1ccccc1)(c1ccccc1)[C@H](Oc1nc(C)cc(C)n1)C(=O)O	1.32 ± 0.18	1.08 ± 0.11	0.901 ± 0.055	1.05 ± 0.043	1.3 ± 0.14	1.15 ± 0.11	1 (active)
Cc1nn2c(=O)c(Cc3ccccc3)c(C)[nH]c2c1-c1ccccc1	0.777 ± 0.068	0.878 ± 0.082	1.06 ± 0.11	1.09 ± 0.057	1.26 ± 0.074	1.36 ± 0.11	1 (active)
CNCCC(Oc1ccc(C(F)(F)F)cc1)c1ccccc1.Cl (stereo unspecified)	0.766 ± 0.072	0.848 ± 0.087	1.33 ± 0.19	1.04 ± 0.13	0.972 ± 0.056	0.9 ± 0.19	0.379 (inactive)
CC(C)(C)C(=O)OCOP(=O)(COCCn1cnc2c(N)ncnc21)OCOC(=O)C(C)(C)C	1.69 ± 0.25	1.36 ± 0.11	1.65 ± 0.1	1.81 ± 0.096	5.89 ± 0.5	3.2 ± 0.43	0.788 (active)
NS(=O)(=O)c1cc(Cl)c(Cl)c(S(N)(=O)=O)c1 [Prestw-809]	1.15 ± 0.13	1.02 ± 0.083	0.953 ± 0.046	0.916 ± 0.067	0.92 ± 0.093	0.911 ± 0.16	1 (active)
Cc1cc(CCC(=O)N(C)C2CN(c3ccc4nnc(C)n4n3)C2)ccc1F	1.11 ± 0.058	1.1 ± 0.091	0.918 ± 0.046	1.19 ± 0.073	1.12 ± 0.095	1.11 ± 0.16	0.979 (active)
Cc1nc(NC(=O)N2CCC[C@H]2C(N)=O)sc1-c1ccnc(C(C)(C)C(F)(F)F)c1	0.626 ± 0.034	0.894 ± 0.072	1.6 ± 0.66	0.916 ± 0.066	1.18 ± 0.24	1.32 ± 0.33	1.02 (active)
CCOC(=O)C1=CC2(CC)CCCN3CCc4c(n1c1ccccc41)C32 (stereo unspecified)	0.79 ± 0.061	0.928 ± 0.078	0.915 ± 0.09	0.963 ± 0.032	1.3 ± 0.13	1.4 ± 0.21	1.03 (active)
Cc1cc(OCC(=O)Nc2ccc(Cl)c(C(F)(F)F)c2)ccc1Cl	0.934 ± 0.079	0.942 ± 0.056	1.24 ± 0.11	1.02 ± 0.051	1.7 ± 0.1	1.83 ± 0.19	0.971 (active)
NC(=O)NCC(N)C(=O)O (stereo unspecified)	0.988 ± 0.082	1.02 ± 0.09	0.969 ± 0.022	0.959 ± 0.053	0.963 ± 0.12	1.02 ± 0.1	0.994 (active)
COc1cc(C=Nc2ccc3oc(-c4ccc(C(C)(C)C)cc4)nc3c2)ccc1OC(=O)c1ccc(Cl)cc1Cl	0.994 ± 0.056	0.981 ± 0.11	0.936 ± 0.11	0.931 ± 0.031	1.28 ± 0.15	1.14 ± 0.1	1.01 (active)
COc1cc2c(cc1Cc1cccc(Cl)c1F)c(=O)c(C(=O)O)cn2[C@H](CO)C(C)C	0.941 ± 0.14	1.04 ± 0.27	1.25 ± 0.085	0.822 ± 0.026	1.13 ± 0.12	0.848 ± 0.079	0.936 (active)
